# Measured values: PubChem BioAssay AID1456 (Vanderbilt High Throughput Screening Facility, 2008)
# The whole screen tested about 190,000 compounds, of which about 4,100 (2.2%) were called active. This excerpt belongs to a sample that is enriched for actives. A number with no mark means an inactive call.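 Rule for the calls: active = thallium flux slope and its plate-corrected score both differing from the plate sample mean at a set confidence after two filtering rounds, in either direction; inactive = the rest.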
# Target: Solute carrier family 12 member 5 (Homo sapiens) (UniProt Q9H2X9)
# Experiment: modulation of human KCC2 ion transport – cell-based, HEK293 KCC2, FluoZin-2 fluorescence, MLSMR, primary screen (AID 1456);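 for B-score of Tl+ flux slope (higher = more flux/activation; lower = inhibition): slope of fluorescence scaled to starting intensity during 10 to 20 s after thallium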
# Settings: KCC2 cells, thallium flux FluoZin-2 fluorescence; at 10 µM
# Solute carrier family 12 member 5 (Homo sapiens), sequence (Q9H2X9 whole entry, looked up): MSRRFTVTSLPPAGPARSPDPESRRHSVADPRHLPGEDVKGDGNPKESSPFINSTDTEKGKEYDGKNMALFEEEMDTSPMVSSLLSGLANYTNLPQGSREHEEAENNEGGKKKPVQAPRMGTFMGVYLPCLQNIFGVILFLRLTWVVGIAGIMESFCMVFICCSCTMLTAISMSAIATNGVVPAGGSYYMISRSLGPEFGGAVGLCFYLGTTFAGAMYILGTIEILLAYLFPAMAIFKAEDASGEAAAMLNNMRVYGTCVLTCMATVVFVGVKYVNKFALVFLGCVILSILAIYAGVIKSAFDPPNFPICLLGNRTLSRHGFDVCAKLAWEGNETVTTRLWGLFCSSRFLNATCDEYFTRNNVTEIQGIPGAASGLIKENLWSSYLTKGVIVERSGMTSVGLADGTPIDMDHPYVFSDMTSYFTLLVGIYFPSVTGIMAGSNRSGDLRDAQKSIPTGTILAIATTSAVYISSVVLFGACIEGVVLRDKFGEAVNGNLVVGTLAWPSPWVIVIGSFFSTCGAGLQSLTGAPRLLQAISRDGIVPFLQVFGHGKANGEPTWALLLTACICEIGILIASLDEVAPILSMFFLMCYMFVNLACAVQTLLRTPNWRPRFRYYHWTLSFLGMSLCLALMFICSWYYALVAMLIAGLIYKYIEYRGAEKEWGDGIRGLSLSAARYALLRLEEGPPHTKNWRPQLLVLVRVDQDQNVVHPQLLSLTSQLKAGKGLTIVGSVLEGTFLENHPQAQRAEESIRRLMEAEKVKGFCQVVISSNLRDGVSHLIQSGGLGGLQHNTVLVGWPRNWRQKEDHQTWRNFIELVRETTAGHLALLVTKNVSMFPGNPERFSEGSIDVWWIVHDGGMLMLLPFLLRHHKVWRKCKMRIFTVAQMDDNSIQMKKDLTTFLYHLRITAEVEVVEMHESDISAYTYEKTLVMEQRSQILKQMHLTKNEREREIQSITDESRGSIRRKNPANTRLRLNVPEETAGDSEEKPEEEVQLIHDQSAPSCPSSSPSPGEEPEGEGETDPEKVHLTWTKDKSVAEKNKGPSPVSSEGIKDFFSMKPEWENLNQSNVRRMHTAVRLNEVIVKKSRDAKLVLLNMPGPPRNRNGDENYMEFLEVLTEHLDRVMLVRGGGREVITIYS
row,Compound,B-score of Tl+ flux slope (higher = more flux/activation; lower = inhibition)
1,c1ccc2c(CSCc3nc4ccccc4[nH]3)cccc2c1,-2.07
2,Cc1nc(Cl)c(C#N)c2c1CCCC2,-1.49
3,O=C(Nc1ccc(N2CCN(C(=O)c3ccccc3)CC2)c(Cl)c1)c1cccnc1,1.08
4,COc1ccc(OC)c(S(=O)(=O)Nc2ccccc2F)c1,1.79
5,COc1ccc(OCc2cccc(C(=O)N3CCCC3)c2)cc1,0.115
6,CC(CNS(=O)(=O)c1ccc(Br)cc1)CN(C)C (centres undefined),0.781
7,c1ccc2c(C[n+]3csc4ccccc43)cccc2c1,4.99 (active)
8,CC(=O)/C(=N\Nc1ccc(Cl)cc1Cl)Sc1cccc2cccnc12,20.6 (active)
9,COC(=O)c1cccc(NS(C)(=O)=O)c1,0.136
10,CC(=O)Oc1ccccc1C(=O)Nc1ncc([N+](=O)[O-])s1,-3 (active)
11,COC(=O)c1ccccc1NC(=S)NC(=O)c1ccccc1F,4.93
12,CSc1sc(C(=O)NC(=O)NCc2cccnc2)c(C)c1-c1ccon1,-1.42
13,CCn1c(-c2ccncc2)n[nH]c1=S,-0.798
14,O=C(Nc1nnc(-c2ccc(Cl)cc2)o1)c1ccccc1Br,35.2 (active)
15,COc1ccc(C)cc1S(=O)(=O)NCCc1ccccc1,0.198
16,O=C(O)c1cccnc1Sc1ncnc2sc3c(c12)CCC3,2.47
17,COc1cc(/C=C2/C(=O)NN(c3ccc(F)cc3)C2=O)cc([N+](=O)[O-])c1O,-2.31
18,CCC(=O)NC(=Nc1nc2ccccc2s1)NC(=O)CC,41 (active)
19,CC(C)(C)c1ccc(CCC2OCC(CN3CCOCC3)O2)cc1 (centres undefined),0.742
20,CC(=O)NNc1cc(=O)c2c(=O)n(C)c(=O)n(C)c2[nH]1,6.19 (active)
21,CCCCC(CC)CNC(=O)C(=O)C1C(=O)Nc2ccccc21 (centres undefined),8.5 (active)
22,O=C(Nc1ccc(S(=O)(=O)Nc2nccs2)cc1)c1cc(-c2ccncc2)nc2ccccc12,-0.477
23,S=c1[nH]nc(-c2cc(-c3ccccc3)n[nH]2)n1/N=C/c1c2ccccc2cc2ccccc12,-1.01
24,CCN1CCN(CC(=O)c2cc(OC)c(OC)c(OC)c2)CC1,0.89
25,Cn1c(SCC(=O)N2CCOCC2)nnc1-c1ccc2ncccc2c1,-0.0283

row,Compound,B-score of Tl+ flux slope (higher = more flux/activation; lower = inhibition)
1,O=C(COC(=O)c1ccc(S(=O)(=O)Nc2ccccc2)cc1)NCC1CCCO1 (centres undefined),0.0831
2,S=c1[nH]nc(-c2cc(-c3ccsc3)n[nH]2)n1-c1ccccc1,-0.815
3,COC(=O)c1cc2occc2n1Cc1nc(-c2ccccc2C)oc1C,0.574
4,O=C(NCc1ccc(F)cc1)C1CCC(CNc2c(N3CCOCC3)c(=O)c2=O)CC1 (centres undefined),1.21
5,Cn1cccc1C(C#N)c1ccccc1C#N (centres undefined),1.43
6,NC(=O)NC(=O)CSc1nc2cc([N+](=O)[O-])ccc2n1-c1cccc(C(F)(F)F)c1,6.95 (active)
7,COc1ccccc1NC(=S)NC(=O)C(C)C,1.52
8,O=S(=O)(c1ccccc1)N1CN(Cc2ccc(F)cc2)c2nc3ccccc3nc21,-1.17
9,NC(=S)N/N=C/c1coc2cc(Cl)ccc2c1=O,1.23
10,CN(C)S(=O)(=O)c1cccc(NC(=O)COC(=O)c2cc(=O)[nH]c(=O)[nH]2)c1,-0.0283
11,O=C(CN1C(=O)COc2ccccc21)Nc1ccc(F)cc1,0.048
12,CCOCC(=O)Nc1sc2c(c1C(=O)OCC)CCCC2,0.549
13,O=C(NCc1cccnc1)C(=O)Nc1nc(-c2ccccc2)cs1,-0.384
14,Cn1c(CNc2nc(-c3ccccc3)cs2)nnc1SCC(=O)c1ccccc1,-4.57 (active)
15,CC(CO)(CO)NC(=O)c1ccc(=O)[nH]n1,-0.424
16,O=C(Nc1ccc2ccccc2c1)/C(=C\c1ccc2c(c1)OCO2)NC(=O)c1ccco1,0.0996
17,COc1cccc(N2C(=O)CC(N3CCc4ccccc4C3)C2=O)c1 (centres undefined),0.0221
18,CCOC(=O)c1cc2cc(-c3c(C(=O)OCC)oc4cc(O)cc(O)c4c3=O)ccc2o1,-1.36
19,COc1ccc(/C=C/C(=O)c2cc(Br)ccc(=O)c2O)cc1,22.3 (active)
20,c1nnc2c3c4c(sc3ncn12)CCC4,-0.0315
21,CCCOC(=O)CC1C(=O)NCCN1Cc1ccc(F)cc1 (centres undefined),-4.12 (active)
22,Cc1cccc(CSc2nc3c(c(=O)n2C)SCC3)c1,-0.478
23,Cn1cnc(S(=O)(=O)Nc2ccc3c(c2)OCCO3)c1,1.1
24,COCCN1C2=C(COC(C)(C)C2)C(=S)NC1c1ccccc1 (centres undefined),-0.146
25,Cc1nn(-c2ccccc2)c2sc(C(=O)N(Cc3ccco3)C(C)C(=O)NC(C)(C)C)cc12 (centres undefined),8.53 (active)

row,Compound,B-score of Tl+ flux slope (higher = more flux/activation; lower = inhibition)
1,O=C(Cn1cnc2c(nnn2Cc2ccc(F)cc2)c1=O)NCc1ccc2c(c1)OCO2,-2.61 (active)
2,COc1ccc(C(=O)NN(C)c2nc(-c3ccccc3)cc(C)c2S(C)(=O)=O)cc1,-2.92 (active)
3,Cc1nn(C)c(C(=O)NNC(=S)NC2CCCCC2)c1Cl,-0.0757
4,O=C(O)c1ccc(NC(=O)c2cn(-c3ccccc3)nc2-c2ccc(Cl)cc2)cc1,-0.953
5,Cc1ccc(SCc2c(C(=O)N/N=C/C3CC=CCC3)nnn2-c2nonc2N)cc1 (centres undefined),-0.374
6,CCO[C@H]1OC(C(=O)N2CCN(Cc3ccccc3)CC2)=C[C@@H](c2cn(C(C)=O)c3ccccc23)[C@@H]1CCCO,-0.421
7,O=C(CN1CCN(Cc2ccccc2)CC1)NC(c1ccccc1)c1ccccc1,-2.1
8,CCOC(=O)N1CCN(c2c(NCCN3CCN(c4ccccc4F)CC3)c(=O)c2=O)CC1,0.85
9,O=C(Nc1ccccc1)Nc1nc2ccccc2s1,0.018
10,CCCCN(C)Cc1c(C)[nH]c2ccc(Cl)cc2c1=O,-0.235
11,O=C(O)CC1(CC(=O)Nc2cccc(C(F)(F)F)c2)CCCC1,-1.45
12,CC(C)(C)Cc1nnc(NC(=O)c2cc(-c3ccccc3)nc3ccccc23)s1,0.0714
13,O=C(NNS(=O)(=O)Cc1ccccc1)c1ccc([N+](=O)[O-])cc1,0.00978
14,CCOC(=O)C(=Cc1ccccc1OC)C(=O)OCC,-0.438
15,COc1ccc2[nH]c3ccc(OC)cc3c2c1,0.0914
16,NNC(=O)c1cccc(COCC(F)(F)C(F)F)c1,-0.618
17,Cc1cc(C)nc(SC(C)C(=O)N/N=C/c2cccs2)n1 (centres undefined),5.07 (active)
18,COc1ccc(Cl)cc1C(=O)NNC(=S)NC1CCCC1,0.52
19,COCCNc1nc(-n2nc(C)cc2C)nc2sc3c(c12)CCCC3,-4.01 (active)
20,Cc1ccc(NCc2n[nH]c(=S)n2-c2ccccc2)cc1Cl,20.1 (active)
21,Cc1csc(NC(=O)CSc2ccc(-c3ccc(F)cc3)nn2)n1,-4.45
22,CC(Sc1nc2ccccc2c(=O)n1Cc1ccco1)C(=O)c1ccccc1 (centres undefined),-0.121
23,CCOc1ccc(NC(=O)C2CCCN(C(=O)Nc3ccccc3)C2)cc1 (centres undefined),-0.0798
24,NS(=O)(=O)c1ccc(NC(=S)NC(=O)c2cccc(Br)c2)cc1,1.13
25,Cc1cccc(NC(=O)NC(=S)NC(=O)c2ccccc2)c1,16.4 (active)

row,Compound,B-score of Tl+ flux slope (higher = more flux/activation; lower = inhibition)
1,CCc1ccc(-n2c(SCc3cc(=O)n4cc(Br)ccc4n3)nc3[nH]ncc3c2=O)cc1,-1.01
2,O=C(CSc1nnnn1-c1ccc(O)cc1)c1ccc(F)cc1,-0.119
3,COc1ccccc1-n1cnc2cc(NS(=O)(=O)c3ccccc3)ccc21,-3.88 (active)
4,Oc1ccc(-c2nnc(Nc3ccccc3)c3ccccc23)cc1,-3.93
5,COc1ccc2c(CN3CCN(S(=O)(=O)c4cccs4)CC3)cc(=O)oc2c1,-3.36
6,Cc1ccc(Oc2cnn(-c3ccccc3)c(=O)c2Br)cc1,-2.71
7,Cc1ccc(N2C(=O)C(CC(=O)Nc3cccc(F)c3)N(CCc3ccncc3)C2=O)cc1 (centres undefined),1.48
8,CC(C)(C)OC(=O)NCCCCCC(=O)N/N=C/c1coc2ccccc2c1=O,-2.19
9,COc1ccc(C(=O)/C=C/c2ccc(OC3CSC3)cc2)cc1,0.0132
10,c1ccc(C2c3[nH]c4ccccc4c3CCN2Cc2cccn2-c2cccnc2)nc1 (centres undefined),-1.15
11,COc1cccc(NC(=O)c2ccc(S(=O)(=O)N(C)C)cc2)c1,1.09
12,O=C(Nc1cccc(Cl)c1)Nc1nnc(-c2ccccc2)o1,3.17
13,CCOC(=O)C1CCN(CCC(=O)Nc2cccc(C)c2)CC1,0.406
14,O=C(O)c1ccccc1OCc1ccccc1Cl,0.00686
15,C#CCNC(=O)C1=C[C@@H](c2ccccc2)[C@H](CCCO)[C@@H](OCC)O1,0.698
16,CCOC(=O)C(=O)C1C(=O)Nc2ccccc21 (centres undefined),inactive
17,Fc1cc(F)c2nc(Nc3nc4c(F)cccc4s3)sc2c1,69.3 (active)
18,NS(=O)(=O)c1ccc(NC(=S)Nc2ccc(Br)c(Cl)c2)cc1,0.559
19,O=C(c1ccc(=O)oc1)N1CCC(C(O)(c2ccccc2)c2ccccc2)CC1,-0.673
20,CN(C)c1cc(-c2ccc(F)cc2)oc(=O)c1Cl,0.0271
21,S=C(Cc1ccc(Cl)cc1)N1CCOCC1,0.203
22,O=C(CNCc1ccco1)Nc1cc(S(=O)(=O)N2CCOCC2)ccc1N1CCCC1,-0.873
23,Cc1cc(=O)[nH]c(SCC(=O)Nc2ccc(Br)cc2)n1,1.17
24,O=C(CSc1nc2ccccc2o1)N/N=C/c1ccccc1C(=O)O,0.867
